Test results from the supplement of paper PMC6555819.

Tests used:
Assay in all cases: PBM binding z-score (relative to random genomic background probes); higher = stronger binding; sequences stand for … in GC…GCGATTGACAGCGTAGAATGAAGG
[1] = test system: PPARg:RXRa DBDmut IVT, anti-RXR (DBD mutation: RXRa K156A/R161A, NR concentration 270 nM, RXRa partner concentration 90 nM)
Procedure, shortened: (§1)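 The probes on custom Agilent 4×180K protein-binding microarrays were double-stranded, with 34-nt variable regions bearing direct-repeat seeds, single-nucleotide variants, half-site ablations and random human genomic background sequences. Incubation lasted 1 h with ligand-free nuclear receptor dimers in PBS pH 7.4, 2% milk, 0.02% Triton X-100, 1 mM DTT, 0.2 mg/mL BSA and 0.4 mg/ml salmon testes DNA. Antibodies against each partner (one per run) detected bound dimers, and fluorescence scans were regression-normalized. Binding z-scores take the random background probes as reference.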

[2] = test system: PPARg:RXRa IVT, anti-PPARg (NR concentration 270 nM, RXRa partner concentration 90 nM)
Procedure, shortened: as §1

[3] = test system: PPARg DBDmut:RXRa IVT, anti-PPARg (DBD mutation: PPARg1 K132A/R137A, NR concentration 270 nM, RXRa partner concentration 90 nM)
Procedure, shortened: as §1

[4] = test system: PPARg DBDmut IVT, anti-PPARg (DBD mutation: PPARg1 K132A/R137A, NR concentration 270 nM)
Procedure, shortened: as §1

[5] = test system: PPARg homodimer (NR concentration 180 nM)
Procedure, shortened: as §1

[6] = test system: PXR:RXRa (NR concentration 270 nM, RXRa partner concentration 90 nM)
Procedure, shortened: as §1

[7] = test system: PXR homodimer (NR concentration 270 nM)
Procedure, shortened: as §1

[8] = test system: RARa:RXR (NR concentration 270 nM, RXRa partner concentration 90 nM)
Procedure, shortened: as §1

[9] = test system: RARa homodimer (NR concentration 270 nM)
Procedure, shortened: as §1

[10] = test system: RARb:RXRa (NR concentration 270 nM, RXRa partner concentration 90 nM)
Procedure, shortened: as §1

[11] = test system: RARb homodimer (NR concentration 270 nM)
Procedure, shortened: as §1

[12] = test system: RARg:RXRa (NR concentration 270 nM, RXRa partner concentration 90 nM)
Procedure, shortened: as §1

[13] = test system: RARg homodimer (NR concentration 270 nM)
Procedure, shortened: as §1

[14] = test system: RXRa DBDmut IVT, anti-RXR (DBD mutation: RXRa K156A/R161A, NR concentration 90 nM)
Procedure, shortened: as §1

[15] = test system: RXRa homodimer (NR concentration 180 nM)
Procedure, shortened: as §1

[16] = test system: THRa:RXRa (NR concentration 90 nM, RXRa partner concentration 90 nM)
Procedure, shortened: as §1

[17] = test system: THRa homodimer (NR concentration 90 nM)
Procedure, shortened: as §1

[18] = test system: VDR homodimer (NR concentration 270 nM)
Procedure, shortened: as §1

Sequence	PBM binding z-score [1]	PBM binding z-score [2]	PBM binding z-score [3]	PBM binding z-score [4]	PBM binding z-score [5]	PBM binding z-score [6]	PBM binding z-score [7]	PBM binding z-score [8]	PBM binding z-score [9]	PBM binding z-score [10]	PBM binding z-score [11]	PBM binding z-score [12]	PBM binding z-score [13]	PBM binding z-score [14]	PBM binding z-score [15]	PBM binding z-score [16]	PBM binding z-score [17]	PBM binding z-score [18]
AGAATGAAGTTATTAAGATCAGGGAATTGCGGTC	-0.0627	-0.0866	0.409	0.313	0.538	-0.219	0.044	0.183	0.224	-0.286	-0.379	-0.168	-0.0523	-0.232	0.116	-0.108	-0.315	-0.263
TTACCAAGGTGAAGGTCGTTGTTCCCTCTGTAGA	2.23	3.49	-0.665	-0.042	0.635	1.47	0.134	1.76	-0.318	2.4	2.09	1.36	1.24	0.33	1.49	2.4	1.18	1.11
TCTTGTAGATCAACAGGGGGTTAAGAAAGATCGA	2.83	3.29	5.31	7.46	1.07	2.5	0.467	2.42	0.939	1.71	1.32	1.91	0.92	1.89	1.93	1.86	0.559	0.493
TCTTGTAGATCAATAGAGGTTAAGAAGGTGCGCT	1.45	0.982	-0.0465	0.519	0.274	2.12	-0.00143	1.94	0.262	0.921	1.27	0.969	0.482	0.518	1.33	2.37	-0.695	0.298
ACTAGCAGGCCAAGTTTGGATCACTCAAACAAAG	0.238	0.181	-0.895	-0.495	-0.574	-0.494	-0.612	-0.608	-0.518	0.165	-0.0539	-0.0446	0.341	-0.14	-0.454	-0.0937	-0.67	-0.0821
TAGCCTAGGTCAGATCGGGCCAGTTTACGCTATA	0.41	1.12	-0.332	-0.719	0.0651	1.13	-0.787	0.463	-1.05	2.69	1.83	2.54	3.36	-0.346	1.21	3.76	0.0282	-0.339
CAAACTAGGTCAAGGTCAAAGACGGTTTGTGCCA	8.62	8.85	4.67	5.73	5.24	4.88	2.2	5	2.69	5.16	5.1	5.82	6.9	3.16	5.06	4.34	3.55	4.1
CGAACTAGGTCATGCAGGACAGTGAATACATTGA	8.05	8.18	3.1	1.2	1.1	1.34	0.687	1.97	0.243	3.92	2.8	3.87	4.66	1.87	2.67	2.96	1.35	1.31
TCTATTAGTTAATTAGGGCAACCGAAACAGCGGA	4.63	5.38	1.64	1.52	0.99	0.546	0.152	0.998	1.68	1.04	0.756	0.526	0.551	1.16	0.875	1.05	0.627	0.625
TCGAGTAGGTTAGGGGCAGTCAGAATGGCGTCGA	2	1.49	-0.663	-0.988	0.763	0.184	0.227	0.265	-0.345	1.08	1.27	0.245	0.258	0.0348	0.203	0.742	0.229	0.0516
AGTCTAAGTTCAGGACGAGGTAACGTAAAGCACG	-0.507	0.167	0.154	0.579	1.1	2.21	1.18	1.79	0.351	2.95	1.85	3.11	2.65	3.28	1.57	3.56	1.99	2.62
TCTGCTAGGTCAGTTGGTCAGCTATCGAGCTGCC	2.46	3.27	0.301	0.371	0.0545	0.289	-0.818	0.544	-1.27	3.39	2.69	2.62	3.33	0.537	0.914	1.2	0.162	-0.608
CCGCGGAGGACAGAAGGTCAGAGCTGTCCGCTTT	-0.00504	0.1	-1.81	-2.04	0.973	1.42	-0.53	2.3	-0.744	3.25	3.51	3.69	3.56	0.479	2.27	2.17	-0.127	0.1
TCTTGTAGAGCAATAGAGGTTAAGAAAGTGCGCT	1.71	1.36	-0.0371	0.131	-0.051	2.73	-0.322	1.25	-0.851	0.425	0.76	0.413	0.158	-0.107	0.858	1.76	-1.07	-0.332
CTCGAAAGGTCGTGCTCAGTTGAGTATACCAAAC	0.724	1.41	0.908	0.182	1.01	3.56	0.333	3.85	0.101	3.85	2.57	4.35	3.63	1.71	4.77	2.66	0.251	0.971
AGAACGTGGGCAATGAGTTGATAGCACGGGTGGC	-0.374	-0.0857	-0.361	-0.494	-0.516	-0.399	-0.204	-0.5	-0.521	-0.261	-0.41	-0.369	-0.147	-0.174	0.0338	-0.628	-0.889	0.376

Sequence	PBM binding z-score [1]	PBM binding z-score [2]	PBM binding z-score [3]	PBM binding z-score [4]	PBM binding z-score [5]	PBM binding z-score [6]	PBM binding z-score [7]	PBM binding z-score [8]	PBM binding z-score [9]	PBM binding z-score [10]	PBM binding z-score [11]	PBM binding z-score [12]	PBM binding z-score [13]	PBM binding z-score [14]	PBM binding z-score [15]	PBM binding z-score [16]	PBM binding z-score [17]	PBM binding z-score [18]
GCTCGGAGGACGAGGTCAGAGCTTTGTCCGTAGA	-0.0575	0.506	-0.927	-1.57	0.162	2.57	0.107	2.7	-1.37	2.92	2.89	3.06	2.84	0.606	3.19	3.09	1.51	1.26
CCTAGCAGGCCAATGTGGGTCACTCAAGGCTTGA	4.05	4.91	-0.196	-1.11	0.296	1.24	-0.313	1.55	-0.725	1.54	2.16	1.23	1.02	-0.341	1.15	2.63	-0.567	-0.0479
CGAACTAGGTCATTGACTGGACAGTGAATAGTAA	8.06	8.06	5.21	5.65	0.956	0.89	0.0623	1.78	0.262	3.52	2.56	3.72	4.26	2.1	2.58	2.25	0.595	0.943
GCTATTAGTGGAAAGGGCAACCGAATGATTCTCG	0.437	0.575	0.104	-0.457	0.772	0.478	-0.0365	0.745	0.726	1.93	1.77	1.05	1.12	0.693	0.775	0.344	-0.457	-0.143
TCATATAGGTAAACAGGTAAAAGTCCGTAAGTTA	4.45	3.81	1.35	1.75	0.996	0.894	0.723	1.14	1.5	0.628	0.493	0.41	0.406	1.53	0.676	0.697	0.445	0.448
TGAATGAGGTTAAAGCTCAGGGAACGTGGCGTCG	2.25	2.59	-0.0715	0.871	0.0932	1.07	-0.806	1.84	-0.696	1.78	0.437	1.9	0.981	1.06	2.71	2.16	0.216	0.0356
CAAACTAGGTCAAGAGGTCAATGTCCGCTTCCCG	8.38	8.12	2.46	0.644	3.95	5.63	1.52	6.79	2.12	5.3	5.98	7.68	7.46	2.81	7.85	4.21	2.55	4.02
CCTAGCTGGCCAATCTGGGTCACTCAAGGCTTGA	3.93	4.25	-0.85	-1.11	-0.162	0.708	-0.934	1.02	-1.02	1.09	1.72	0.659	0.818	-0.0999	0.716	2.69	0.234	-0.441
TTACCGAGGTGAAGGTCGTTGATCCCTCTGTAGA	1.78	3.4	0.416	0.34	0.505	1.72	0.178	1.84	-0.539	2.11	1.72	1.58	1.02	-0.12	2	2.66	1.16	0.99
ATACGTAGGTTAGCTGGGGTCATTCAGACTAGGC	0.981	1.51	0.0785	0.0192	1.82	6.17	4.22	5.33	0.497	2.93	3.71	4.03	3.01	1.65	5.42	4.9	2.74	4.13
ATACCAAGGTGATCGTGAGGTCGTTAATACTAAC	0.582	1.08	0.575	0.441	1.01	3.26	1.7	2.15	0.0918	1.44	1.68	1.93	0.856	0.881	1.32	3.3	2.44	3.04
CGTCAAAGCTCAAGGTAACGTAACAGAAAGCAGC	0.0198	-0.221	-1.47	-0.249	-0.421	-0.257	-0.303	0.0827	-0.0827	-0.0501	-0.207	0.00785	0.083	-0.317	0.0693	1.29	0.693	-0.4
ACTTACGGGACAACGAGGTTATAGCACGCGTATA	0.742	0.83	0.547	1	0.641	0.83	0.728	0.933	0.919	1.03	1.17	0.768	1.24	0.749	1.03	1.69	0.953	1.94
GATACAGGATCAGCTAGAGGCCAGAGTATGGAAA	-1.08	-0.432	-0.311	-0.748	-0.609	-0.395	-0.577	-0.16	-0.552	0.184	-0.0727	1.16	0.363	-0.823	0.154	-0.0869	-1	-0.773
CCTCGGAGGACAAAAGGAGGTCAGAGCTGCCAGA	0.965	1.96	-1.11	-2.13	1.84	2.15	0.144	2.45	0.515	2.39	3.07	3.24	2.75	0.256	1.82	2.5	0.878	1.23
